The source of these data is PubChem BioAssay (EPA / NIEHS).

Active and inactive are the calls of the source. How the source made its calls: active means hit-call score of the fitted dose curve at least 0.9, where 1 is the maximum; inactive means score below 0.9.

What all share (details): mRNA level, 48 h; actives raise or lower the signal
Read-out in experiment [1]: Cytochrome P450 4A22 (Homo sapiens) (UniProt Q5TCH4)
Briefly: LTEA_HepaRG_CYP4A22: Life Technologies and Expression Analysis (LTEA) Assay for Cytochrome P450 4A22 (CYP4A22) using HepaRG (AID 2283495). The procedure, abridged:
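Concentration-response (8 points, max 100 uM, 0.5% DMSO) in human HepaRG liver cells after 48 h exposure. CYP4A22 mRNA by TaqMan qRT-PCR with housekeeping-gene normalization.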

Read-out in experiment [2]: Cytochrome P450 7A1 (Homo sapiens) (UniProt P22680)
Briefly: LTEA_HepaRG_CYP7A1: Life Technologies and Expression Analysis (LTEA) Assay for Cytochrome P450 7A1 (CYP7A1) using HepaRG (AID 2283496). In outline:
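Gene expression endpoint in human HepaRG liver cells treated for 48 h with test chemicals (up to 100 uM, 0.5% DMSO). Values come from bidirectional concentration-response fitting versus DMSO.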

Read-out in experiment [3]: Glutathione S-Transferase (GSTA2), GSTA2 (gene 2939)
In words: LTEA_HepaRG_GSTA2: Life Technologies and Expression Analysis (LTEA) Assay for Glutathione S-Transferase (GSTA2) using HepaRG (AID 2283497). The procedure, abridged: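 Differentiated human HepaRG cells were exposed in duplicate for 48 h in serum-free induction medium, 8 points from 100 uM top in half-log steps, 0.5% DMSO. GSTA2 mRNA was measured by TaqMan qRT-PCR, normalized to ACTB, GAPDH and POLR2A; bidirectional fit versus DMSO.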

Read-out in experiment [4]: Glutamate-cysteine ligase catalytic (GCLC), GCLC (gene 2729)
In words: LTEA_HepaRG_GCLC: Life Technologies and Expression Analysis (LTEA) Assay for Glutamate-cysteine ligase catalytic (GCLC) using HepaRG (AID 2283498). The procedure, abridged: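 Differentiated HepaRG cells exposed 48 h in serum-free induction medium, eight-point half-log series topping at 100 uM in 0.5% DMSO, duplicates. GCLC mRNA by qRT-PCR normalized to ACTB, GAPDH and POLR2A, fitted bidirectionally versus DMSO.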

Read-out in experiment [5]: Glutamate-cysteine ligase regulatory (GCLM), GCLM (gene 2730)
Briefly: LTEA_HepaRG_GCLM: Life Technologies and Expression Analysis (LTEA) Assay for Glutamate-cysteine ligase regulatory (GCLM) using HepaRG (AID 2283500). The procedure, abridged:
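Human liver HepaRG cultures receive test chemicals for 48 hours at up to 100 uM in 0.5% DMSO. GCLM expression is measured by qRT-PCR and analysed for increases or decreases against vehicle.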

Read-out in experiment [6]: Heat shock 70 kDa protein 1 (HSPA1A), gene 3303
Briefly: LTEA_HepaRG_HSPA1A: Life Technologies and Expression Analysis (LTEA) Assay for Heat shock 70 kDa protein 1 (HSPA1A) using HepaRG (AID 2283502). In outline: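 HSPA1A induction in human HepaRG liver cells is measured after 48 h of chemical treatment (100 uM maximum, 0.5% DMSO vehicle). Expression comes from qRT-PCR normalized to endogenous controls.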

Read-out in experiment [7]: Hypoxia-inducible factor 1-alpha (Homo sapiens) (UniProt Q16665)
In words: LTEA_HepaRG_HIF1A: Life Technologies and Expression Analysis (LTEA) Assay for Hypoxia-inducible factor 1 (HIF1A) Trancription factor using HepaRG (AID 2283503).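 Further: HIF1A transcript by TaqMan qRT-PCR normalized to ACTB GAPDH and POLR2A.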 The procedure, abridged:
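HepaRG, 48 h exposure, 8-pt half-log series from 100 uM, 0.5% DMSO vehicle, duplicates. Readout: HIF1A transcript by qRT-PCR (Fluidigm array), housekeeping-normalised. Bidirectional curve fit vs DMSO baseline.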

Read-out in experiment [8]: 3-Hydroxy-3-Methylglutaryl-CoA Synthase 2 (HMGCS2), HMGCS2 (gene 3158)
Briefly: LTEA_HepaRG_HMGCS2: Life Technologies and Expression Analysis (LTEA) Assay for 3-Hydroxy-3-Methylglutaryl-CoA Synthase 2 (HMGCS2) using HepaRG (AID 2283504). The procedure, abridged: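 This steatosis marker was read as HMGCS2 mRNA change in HepaRG cells treated 48 h with up to 100 uM chemical. Normalisation used housekeeping genes; activity in either direction was fitted relative to 0.5% DMSO vehicle.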

Read-out in experiment [9]: HGF (gene 3082)
Briefly: LTEA_HepaRG_HGF: Life Technologies and Expression Analysis (LTEA) Assay for Hepatocyte Growth Facto (HGF) using HepaRG (AID 2283505). In outline:
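Using HepaRG monolayers kept in 0.5% DMSO, chemicals were tested in duplicate over eight half-log concentrations from 100 uM for 48 h. Endpoint: HGF mRNA change relative to DMSO, normalized to ACTB/GAPDH/POLR2A.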

Read-out in experiment [10]: Insulin Like Growth Factor 1 (IGF1), IGF1 (gene 3479)
Briefly: LTEA_HepaRG_IGF1: Life Technologies and Expression Analysis (LTEA) Assay for Insulin Like Growth Factor 1 (IGF1) using HepaRG (AID 2283506). In outline:
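Using human HepaRG liver cells, IGF1 transcript induction or suppression is measured 48 h after dosing across eight concentrations capped at 100 uM. Values derive from bidirectional concentration-response fitting with DMSO as baseline.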

Read-out in experiment [11]: Intercellular Adhesion Molecule 1 (ICAM1), ICAM1 (gene 3383)
Briefly: LTEA_HepaRG_ICAM1: Life Technologies and Expression Analysis (LTEA) Assay for Intercellular Adhesion Molecule 1 (ICAM1) using HepaRG (AID 2283507). In outline: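 Using the human liver line HepaRG, compounds are tested in duplicate over 48 h at concentrations up to 100 uM. Expression is determined by TaqMan qRT-PCR, normalized to endogenous controls, and analysed relative to 0.5% DMSO vehicle.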

Read-out in experiment [12]: Insulin-like growth factor-binding protein 1 (IGFBP1), IGFBP1 (gene 3484)
In words: LTEA_HepaRG_IGFBP1: Life Technologies and Expression Analysis (LTEA) Assay for Insulin-like growth factor-binding protein 1 (IGFBP1) using HepaRG (AID 2283508). In outline:
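HepaRG, 48 h, 8 conc. (max 100 uM, half-log), duplicates, 0.5% DMSO. Readout: TaqMan qRT-PCR, ACTB/GAPDH/POLR2A normalisation. Fit: bidirectional vs DMSO.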

Read-out in experiment [13]: Interleukin 6 Receptor (IL6R), IL6R (gene 3570)
In words: LTEA_HepaRG_IL6R: Life Technologies and Expression Analysis (LTEA) Assay for Interleukin 6 Receptor (IL6R) using HepaRG (AID 2283510).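 On AC50: TaqMan qRT-PCR signal normalized to ACTB GAPDH and POLR2A housekeeping genes.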 In outline:
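Concentration-response in human liver HepaRG cells: eight concentrations from 100 uM downward by half-logs, 48 h exposure, 0.5% DMSO vehicle. IL6R mRNA change measured by qRT-PCR and fitted in both directions relative to vehicle.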

Read-out in experiment [14]: Potassium channel subfamily K member 1 (KCNK1), KCNK1 (gene 3775)
In words: LTEA_HepaRG_KCNK1: Life Technologies and Expression Analysis (LTEA) Assay for Potassium channel subfamily K member 1 (KCNK1) using HepaRG (AID 2283511). The procedure, abridged:
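Differentiated HepaRG cells, 48 h exposure in serum-free induction medium with 0.5% DMSO; 8 concentrations, half-log from 100 uM, duplicate. KCNK1 mRNA by qRT-PCR, normalized to ACTB, GAPDH, POLR2A; bidirectional fit vs DMSO.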

Read-out in experiment [15]: Keratin 19 (KRT19), KRT19 (gene 3880)
Briefly: LTEA_HepaRG_KRT19: Life Technologies and Expression Analysis (LTEA) Assay for Keratin 19 (KRT19) using HepaRG (AID 2283512). In outline:
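Readout is qRT-PCR of KRT19 mRNA, normalized to ACTB, GAPDH and POLR2A, from HepaRG cells treated 48 h with eight-point half-log dilutions topping at 100 uM. Activity in either direction is scored relative to 0.5% DMSO vehicle.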

Read-out in experiment [16]: JUN Transcription Factor, JUN (gene 3725)
In words: LTEA_HepaRG_JUN: Life Technologies and Expression Analysis (LTEA) Assay for JUN Transcription Factor using HepaRG (AID 2283513). The procedure, abridged: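 Human HepaRG liver cells receive test chemicals in 0.5% DMSO for 48 h across an eight-point range topping at 100 uM. Expression changes in JUN are scored in both directions against the DMSO vehicle.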

Read-out in experiment [17]: Lipase C (LIPC), LIPC (gene 3990)
Briefly: LTEA_HepaRG_LIPC: Life Technologies and Expression Analysis (LTEA) Assay for Lipase C (LIPC) using HepaRG (AID 2283514). In outline: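 HepaRG cells, 48 h after plating, treated in duplicate for 48 h in serum-free induction medium over 8 half-log concentrations from 100 uM, 0.5% DMSO. LIPC mRNA by TaqMan qRT-PCR normalized to ACTB/GAPDH/POLR2A; bidirectional fit versus DMSO.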

Read-out in experiment [18]: Interleukin 6 (IL6), IL6 (gene 3569)
In words: LTEA_HepaRG_IL6: Life Technologies and Expression Analysis (LTEA) Assay for Interleukin 6 (IL6) using HepaRG (AID 2283509). In outline:
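HepaRG cells exposed in duplicate for 48 h to eight half-log concentrations, top 100 uM, in 0.5% DMSO serum-free induction medium. mRNA measured by qRT-PCR, normalized to ACTB, GAPDH and POLR2A. Bidirectional fit versus DMSO.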

Read-out in experiment [19]: Glutathione S-transferase M3 (GSTM3), GSTM3 (gene 2947)
Briefly: LTEA_HepaRG_GSTM3: Life Technologies and Expression Analysis (LTEA) Assay for Glutathione S-transferase M3 (GSTM3) using HepaRG (AID 2283501). In outline: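 Expression of GSTM3 is determined by qRT-PCR in human liver HepaRG cells treated 48 h with an 8-point half-log range from 100 uM in 0.5% DMSO.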

Sequence of Hypoxia-inducible factor 1-alpha (Homo sapiens) (Q16665 whole entry, looked up): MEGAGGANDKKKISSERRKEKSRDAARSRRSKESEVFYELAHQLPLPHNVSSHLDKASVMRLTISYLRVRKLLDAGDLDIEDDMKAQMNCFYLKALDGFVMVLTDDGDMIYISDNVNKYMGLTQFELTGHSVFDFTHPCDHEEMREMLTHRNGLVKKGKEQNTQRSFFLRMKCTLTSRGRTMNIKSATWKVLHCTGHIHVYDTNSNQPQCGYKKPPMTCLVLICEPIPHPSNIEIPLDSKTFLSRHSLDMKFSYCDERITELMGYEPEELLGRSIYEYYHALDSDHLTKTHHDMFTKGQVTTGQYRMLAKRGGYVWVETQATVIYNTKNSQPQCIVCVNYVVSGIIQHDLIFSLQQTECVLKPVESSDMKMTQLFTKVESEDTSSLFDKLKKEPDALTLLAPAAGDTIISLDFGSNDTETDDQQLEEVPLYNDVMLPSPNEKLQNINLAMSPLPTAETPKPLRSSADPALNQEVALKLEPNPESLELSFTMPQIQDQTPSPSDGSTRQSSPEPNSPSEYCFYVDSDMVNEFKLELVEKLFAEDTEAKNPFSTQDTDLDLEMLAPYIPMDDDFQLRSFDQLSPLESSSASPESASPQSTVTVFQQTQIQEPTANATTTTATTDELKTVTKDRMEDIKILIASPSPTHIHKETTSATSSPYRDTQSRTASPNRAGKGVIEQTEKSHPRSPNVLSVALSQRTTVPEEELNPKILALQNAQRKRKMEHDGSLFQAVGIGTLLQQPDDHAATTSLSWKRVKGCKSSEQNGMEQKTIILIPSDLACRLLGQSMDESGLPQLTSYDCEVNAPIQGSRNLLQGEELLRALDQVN

In the case of `O=c1ccc2ccccc2o1`, the outcome in experiment [1], in experiment [2], in experiment [3], in [4], in experiment [5] and in [6] was inactive. Besides, the outcome in [7], in experiment [8], in experiment [9], in experiment [10], in experiment [11] and in [12] was inactive. Further, the result in [13], in experiment [14], in experiment [15], in experiment [16] and in experiment [17] was inactive.
As to `Cc1cn([C@H]2C[C@H](N=[N+]=[N-])[C@@H](CO)O2)c(=O)[nH]c1=O`, the call in experiment [1], in [2], in experiment [3], in experiment [4], in experiment [5] and in [6] was inactive. Moreover, the compound was classed as inactive in experiment [8], in [9], in experiment [10], in [11], in experiment [12] and in experiment [18]. Moreover, the compound was called inactive in [13], in experiment [15], in experiment [16] and in experiment [17].
Turning to `CCCCOC(=O)c1ccc(O)cc1`, the result in [1], in [2], in [3], in [4], in experiment [5] and in experiment [19] was inactive. In addition, the compound was classed as inactive in experiment [6], in [8], in experiment [10], in experiment [11], in experiment [12] and in experiment [18]. Moreover, the compound was called inactive in [13], in experiment [14], in experiment [15], in experiment [16] and in [17].
One may read the AC50 as the midpoint of the concentration-response curve, whichever way the signal moves. As to `CC(C)(c1cc(Br)c(O)c(Br)c1)c1cc(Br)c(O)c(Br)c1`, the compound was classed as inactive in experiment [1], in experiment [2], in [5], in [13], in [14] and in [15]. For the same compound, the compound was called inactive in experiment [17]. Also, the AC50 was 72.4 µM (active) in experiment [3]; 78 µM (active) in [4]; 88.6 µM (active) in experiment [6]; 74 µM (active) in experiment [7]; 89.2 µM (active) in [8]; 77 µM (active) in [10]. For the same compound, the AC50 is 74.5 µM (active) in experiment [11], 69.1 µM (active) in [12] and 94.7 µM (active) in [16].
As to `CN(C)c1ccc(C(=C2C=CC(=[N+](C)C)C=C2)c2ccc(N(C)C)cc2)cc1`, the AC50 is 3.65 µM (active) in experiment [1]; 4.38 µM (active) in experiment [2]; 4.31 µM (active) in [3]; 20.1 µM (active) in experiment [4]; 95.3 µM (active) in experiment [5]; 86.5 µM (active) in experiment [6]. The AC50 was 44.3 µM (active) in experiment [7]; 3.66 µM (active) in experiment [8]; 1.44 µM (active) in experiment [10]; 73.1 µM (active) in experiment [11]; 3.64 µM (active) in experiment [12]; 12.5 µM (active) in experiment [13]. For the same compound, the AC50 is 4.74 µM (active) in [15], 89.2 µM (active) in [16] and 3.01 µM (active) in experiment [17].
For the compound `Cc1occc1C(=O)Nc1ccc(C(=O)N2CCC(F)(F)/C(=C\C(=O)N3CCC(N4CCCCC4)CC3)c3ccccc32)cc1`, the half-maximal activity concentration (AC50) was 57.5 µM (active) in experiment [1]; 17.2 µM (active) in experiment [2]; 52 µM (active) in experiment [3]; 31.2 µM (active) in experiment [19]; 31.2 µM (active) in [8]; 5.3 µM (active) in experiment [10]. Moreover, the AC50 was 46.1 µM (active) in experiment [12]; 51.9 µM (active) in [18]; 27.5 µM (active) in experiment [13]; 49.6 µM (active) in experiment [15]; 45.4 µM (active) in experiment [17]. Moreover, the compound was called inactive in [4], in experiment [5], in experiment [6], in [7], in experiment [11] and in experiment [16].
